GLP1R cytotox: cytotoxicity counter-screen for GLP-1 receptor inverse agonists; HEK293 cAMP-luciferase reporter cells, luminescence, 24 h; AID 624418; hit rate 0.13% among 410,000; Potency, µM (top dose mostly 38.3 µM), inactives show at the top dose activity change, negative = inhibition, usual class: inhibitors;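 note: loss of luciferase light is scored as toxicity; % is set by controls: 0 for no effect and ±100 for the full control effect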
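MLSMR compounds, 24 hr on cells at 37 deg C/5% CO2; luminescence after luciferase reagent (12 min RT). Inhibition counted as the undesired cytotoxic outcome.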
GLP1R ag: GLP-1 receptor (human) agonism | P43220 | HEK293 GLP-1R CRE-luciferase, luminescence, 4-6 h; cells express a hypersensitive GLP-1R form | Potency, µM (highest dose often 45.6 µM), without a hit: top-dose activation, hits mostly activators | hit rate 0.007% among 380,000 | AID 624172; note: % of control where 0% means no effect
Target sequence (P43220 whole entry, looked up): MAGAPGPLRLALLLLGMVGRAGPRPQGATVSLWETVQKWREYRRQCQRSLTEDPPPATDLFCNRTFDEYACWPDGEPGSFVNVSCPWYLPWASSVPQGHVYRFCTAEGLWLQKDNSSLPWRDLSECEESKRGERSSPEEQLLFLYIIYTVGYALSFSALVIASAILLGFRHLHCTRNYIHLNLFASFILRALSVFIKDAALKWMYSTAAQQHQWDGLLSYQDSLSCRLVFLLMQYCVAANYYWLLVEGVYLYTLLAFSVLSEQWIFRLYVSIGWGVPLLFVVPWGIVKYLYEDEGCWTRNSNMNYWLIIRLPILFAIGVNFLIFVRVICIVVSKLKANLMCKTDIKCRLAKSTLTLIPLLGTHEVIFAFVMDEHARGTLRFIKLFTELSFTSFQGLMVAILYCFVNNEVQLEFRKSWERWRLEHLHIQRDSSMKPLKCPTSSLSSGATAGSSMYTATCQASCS
GLP1R inv ag: acts as inverse agonist at human GLP-1 receptor; hit rate 1.6% among 410,000; HEK293 GLP-1R CRE-luciferase, luminescence, 24 h; GLP-1R form is constitutively active; Potency, µM (series often up to 38.3 µM), without a hit: at the top dose activity change, negative = inhibition, hits mostly inhibitors; P43220; note: % is set by controls: 0 for no effect and ±100 for the full control effect; nearly all actives have a fitted effect of over 55% in size
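Assay principle: reduced luminescence from a cAMP-responsive reporter in HEK293 cells co-expressing a constitutively active GLP-1R. Conditions: 24 hr compound incubation, 37 deg C, 5% CO2.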
a7 integrin act: activates integrin-mediated alleviation for muscular dystrophy; alpha7betagal myoblasts, beta-gal FDG fluorescence, 48 h; hit rate 0.064% among 350,000; Potency, µM (highest dose often 38.3 µM), for the others: at the highest dose activation, most hits filed as activators;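 note: 100% = response of the positive control SU9516; nearly all actives have a fitted effect of over 60% in size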
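Alpha7betagal+/- myoblasts (passage 13) were plated 16-24 hr, then exposed to compounds (1:260 dilution of DMSO stock) for 48 hours at 37C. After MPER lysis, β-galactosidase reporter activity was read as FDG fluorescence (ex 480/em 540) after 30 minutes.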
BRCA1 expr up: increases BRCA1 expression. MCF7-BRCA1-FFLuc reporter, luminescence, 48 h; response scale: scaled: vehicle 0%, 10 µM genistein 100%. Potency, µM (top dose mostly 46.1 µM), for inactives: top-dose activation, hits mostly activators. hit rate 1.1% among 380,000. AID 624202; note: nearly all actives have a fitted effect of over 80% in size
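Reporter cells (MCF7, BRCA1 promoter-firefly luciferase) received library compounds across a concentration series for 48 h. End-point luminescence was measured and concentration-effect curves derived after normalization.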
* marks the source's active call; other numbers are inactive results; ? = inconclusive; / = no result given; [ ] = remark or other dose. Most compounds without a hit are left out; they make up all but 2.7% or so of the library. Calls come from the whole dose curve; as a rule, active = well fitted curve in the direction sought with a large enough effect; inconclusive = small, poorly fitted or top-dose-only effect, or another doubt; inactive = no such curve, though single readings can be large; an effect the other way counts as inactive or inconclusive. Potency is the fitted concentration of half-maximal effect.

SMILES | GLP1R cytotox | GLP1R ag | GLP1R inv ag | a7 integrin act | BRCA1 expr up
CCn1c2ccccc2c2cc(NC(=O)N3CCCCC3)ccc21 | -8% | 17% | 10µM* | 10% | 8.9µM*
Cc1ccc(-c2nnc(Nc3ccc(F)cc3)c3ccccc23)cc1S(=O)(=O)NC(C)C | 0% | / | 9% | / | /
CCOc1ccc(Br)cc1CNCCSc1nnnn1-c1ccccc1 | 0% | / | ? | / | /
Cc1ccc(/C=N/NC(=O)c2cccs2)cc1[N+](=O)[O-] | 7% | 22% | 24% | -21% | 13µM*
COc1ccc(S(=O)(=O)Nc2ccc(Nc3ccccc3)cc2)cc1 | -3% | 0% | 7.1µM* | 42% | -29%
Nc1ccc(O)c2c(=O)cc(-c3ccccc3Cl)oc12 | 0% | 9% | 1% | -23% | 2.8µM*
COc1cccc(C(=O)Nc2ccc(C(=O)O)cc2)c1 | 10% | 1% | 15% | 11% | 10%
CC(=O)Nc1cccc(OCc2ccc([N+](=O)[O-])cc2)c1 | -10% | 5% | 34% | -18% | 11µM*
C=CCN1C(=O)C(Cc2ccc(C)cc2)S/C1=N/N=C/c1ccco1 (configuration not stated) | -7% | 10% | ? | -22% | -3%
CCOc1ccc(N(c2nc(-c3ccc(OC)c(OC)c3)no2)c2nc(-c3ccc(OC)c(OC)c3)no2)cc1 | 2% | 1% | 0% | / | 0%
O=C(NCc1ccccn1)Nc1cccc(Cl)c1 | 6% | -2% | 8% | 5% | 13µM*
CC(C)(C)c1cc(NC(=O)COc2ccc(Br)cc2)n(-c2ccccc2)n1 | -15% | 5% | 8.9µM* | -31% | 32%
CSCCC1NC(=S)N(Cc2ccccc2)C1=O (configuration not stated) | -23% | 19% | 10µM* | ? | 3%
COc1c(C)cc(Br)cc1C(=O)Nc1ccc(N2CCN(S(C)(=O)=O)CC2)cc1 | 2% | 0% | -15% | 9% | 5%
Cc1ccc2c(c1)c1c(n2CC(O)CN2CCC(C)CC2)CCCC1 (configuration not stated) | ? | -3% | 5.6µM* | -54% | -8%
COc1ccc(NC(=O)c2sc3nc4n(c(=O)c3c2C)CCC4)c(OC)c1 | 16% | / | 8% | / | /
O=c1[nH][nH]c2c1[C@H](c1ccc(F)cc1)O[C@H](C1CCCCC1)C2 | 4% | 0% | 2.8µM* | / | 6%
O=C(NCCc1csc(-c2cccc(F)c2)n1)c1cccs1 | -3% | / | -28% | / | /
CC(C)C1C(c2ccccc2)NC(c2ccccc2)CC1(O)c1ccc(F)cc1 (configuration not stated) | ? | 3% | 10µM* | -1% | -23%
O=C(CCNC(=O)Cn1ccc2ccccc2c1=O)NCCCN1CCN(c2ccc(F)cc2)CC1 | 0% | -12% | -18% | 26% | -8%
COc1cccc(/C=N/Nc2nc3ccccc3[nH]2)c1OC | 0% | 11% | 27% | 8% | 7.9µM*
CN1CCN(c2ccc(S(=O)(=O)N3CCCCC3)cc2NC(=O)/C=C/c2ccc(Cl)c([N+](=O)[O-])c2)CC1 | 10µM* | -5% | ? | -63% | -85%
CNC(=O)c1nnsc1S(=O)(=O)c1ccc(Cl)cc1 | ? | -8% | 4.5µM* | -55% | -91%
CCN(CC)C(=O)C1=C(C)Nc2nc3ccccc3n2C1c1cccc(Cl)c1 (configuration not stated) | 2% | -2% | 8% | / | 1%
COc1cc(NC(=O)c2cc(C)nc3c2c(C)nn3-c2ccccc2Cl)cc(OC)c1 | -3% | -7% | 13µM* | / | -31%
SMILES | GLP1R cytotox | GLP1R ag | GLP1R inv ag | a7 integrin act | BRCA1 expr up
COC(=O)c1ccc(OCC(O)CNC2CCCC2)cc1 (configuration not stated) | -15% | 11% | ? | -10% | -19%
O=C(c1ccc(OC2CCN(Cc3ccc(F)cc3)CC2)cc1)N1CCCC1 | -3% | -3% | ? | -53% | -18%
O=C(Nc1nnc(-c2ccc(F)cc2)s1)c1ccco1 | -2% | 4% | 15% | -21% | 2.8µM*
COc1ccc(-c2noc(CSc3nnc(C)n3-c3cccc(C)c3)n2)cc1 | 3% | / | ? | / | -14%
CC(=O)Nc1ccccc1-c1nnn(CC(=O)Nc2ccc3c(c2)OCCO3)n1 | 0% | 9% | -5% | 12% | -20%
COc1cc2c(NC3CCN(C)CC3)nc(N3CCCN(C)CC3)nc2cc1OCCCN1CCCCC1 | / | / | / | / | -51%
Cc1nnc(SCc2ccccc2)nc1-c1ccccc1 | -22% | 10% | ? | -24% | 11µM*
COc1cccc(/C=C/c2ccncc2)c1OC | -7% | 4% | 11% | -33% | 3%
O=C1/C(=C/c2ccc(N3CCOCC3)o2)SC(=Nc2ccccc2)N1CCc1c[nH]c2ccccc12 | ? | -53% | 1.1µM* | -63% | -85%
CCC(CO)NC(=O)C(=O)Nc1c2c(nn1-c1ccc(F)cc1)CSC2 (configuration not stated) | -1% | / | 9% | / | /
CC(=O)c1c(C)[nH]c(C(=O)Nc2ccc(C)c(S(=O)(=O)Nc3ccc(C)cc3C)c2)c1C | ? | -2% | 2.5µM* | ? | -85%
S=C(NCCc1ccccc1)N1CCc2ccccc2C1 | ? | 14% | ? | -20% | 10µM*
COc1cccc(C(=O)NCC(C)(C)SCc2ccc(F)cc2)c1 | 0% | 12% | 11µM* | -3% | 5%
COc1cccc(-c2nnc(-c3ccc4ccccc4c3)o2)c1 | -10% | 4% | ? | -3% | ?
CCN(Cc1ccccc1)C(=O)CN1C(=O)COc2ccc(S(=O)(=O)N(CC)CC)cc21 | -4% | -1% | ? | / | -5%
CN(Cc1cc(-c2ccccc2)on1)C(=O)c1cc(COc2c(F)cccc2F)on1 | -4% | 19% | ? | -17% | 11µM*
COc1ccc(NC(=O)c2cc(-c3cccs3)on2)cc1OC | -2% | 2% | 0% | 10%[7.66 µM] | 63%
C=CCCN(C(CC(C)C)C(=O)OC)S(=O)(=O)c1cc(Br)ccc1Br (configuration not stated) | 5% | -1% | 11µM* | -24% | -27%
COc1cccc(CN2CCC2(C)C(=O)Nc2cccc(Oc3ccccc3)c2)c1F (configuration not stated) | ? | 20% | 3.2µM* | / | -54%
COc1ccc(-c2nc(CNC(=O)Nc3ccccc3)c(C)o2)cc1 | 0% | / | 13% | / | /
CCN1C(=O)c2ccccc2Sc2ccc(C(=O)NCCCN3CCCCC3)cc21 | -24% | -4% | 13µM* | -19% | -35%
Cc1ccc([N+](=O)[O-])cc1S(=O)(=O)N1CCn2cccc2C1c1ccccc1F (configuration not stated) | 3% | / | 12% | / | /
O=C(O)c1ccc(N/N=C/c2ccc(OC(=O)c3ccccc3Cl)cc2)cc1 | 1% | 0% | 7.1µM* | -3% | -77%
O=C(NCCc1ccccc1F)c1cccc2cccnc12 | -7% | 22% | 15% | -4% | 2µM*

Source: PubChem BioAssay (National Center for Advancing Translational Sciences (NCATS))
